Laboratory results: PubChem BioAssay
Potency and affinity values are given separately. Inconclusive results are not listed. Active and inactive are the calls of the source. Unless noted, the rule behind the calls is not given here.

What was measured:
[1] = RMG-1 ovarian cancer cell viability loss – cherry-pick, dose response (AID 687029;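 active = signal drop whose fitted half-maximal concentration is at most twice the top valid dose, in every test run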;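 note: cells exposed to compound for 96 hours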)
[2] = IOSE-T80 viability loss, PAX8-independent line – cell-based, cherry-pick, selectivity assay for PAX8 inhibitor project, dose response (AID 687032;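 active = fitted half-maximal concentration for viability loss no higher than twice the top valid dose, in every repeat run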;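 note: cells exposed to compound for 96 h before reading; 0% = neutral control wells and -100% = 2 µM mitoxantrone kill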)
[3] = CMV-driven luciferase expression suppression in HEK293 – cell-based, luminescence, dry powder, counter-screen for Pax8 inhibitor project, dose response (AID 743020;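 active = signal-lowering compounds whose fitted half-maximal concentration is at or below twice the top tested dose in every run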;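 note: HEK293 cells stably expressing the CMV luciferase reporter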)
[4] = general cell-killing toxicity readout – plate reader, dry powder samples, cytotoxicity control for PAX8 inhibitor project, dose response (AID 743021)
[5] = IGROV1 cell killing – plate reader, dry powder samples, PAX8 inhibitor project, dose response (AID 743043);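 note: more negative means fewer viable cells or more cytotoxicity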
[6] = OVCAR-3 cell viability loss – plate reader, dry powder samples, PAX8 inhibitor project, dose response (AID 743044); conditions: max activity: at 35 µM, stronger effect = lower value unless noted
[7] = toxicity toward immortalized ovarian surface epithelium – cell-based, plate reader, dry powder samples, cytotoxicity control for PAX8 inhibitor project, dose response (AID 743045);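 note: 0% = neutral control median and -100% = positive control median; more negative values mean more cell killing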
[8] = A2780 cell killing – plate reader, dry powder samples, cytotoxicity control, dose response (AID 743046);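 note: 0% = neutral control wells and -100% = cytotoxic reference compound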
[9] = OVCAR8 cell viability loss – plate reader, dry powder samples, PAX8 project, dose response (AID 743197)

Measured: max activity

Cc1ccc(S(=O)(=O)N(C)C[C@@H]2OCCCC[C@H](C)Oc3ccc(NS(=O)(=O)c4ccc(Cl)cc4)cc3C(=O)N([C@H](C)CO)C[C@H]2C)cc1
inactive: [1] | [2] | [3] | [4] | [5] | [6] 19.8% [at 0.5 µM, stronger effect = lower value] | [7] | [8] | [9]

C[C@@H]1CN([C@H](C)CO)C(=O)Cc2cc(NC(=O)Cc3ccccc3)ccc2O[C@@H]1CN(C)Cc1ccc(C(F)(F)F)cc1
inactive: [1] | [2] | [3] | [4] | [5] | [6] -9.67% [at 0.26 µM, stronger effect = lower value] | [7] | [8] | [9]

C[C@@H]1CN([C@H](C)CO)C(=O)Cc2cc(NS(=O)(=O)c3ccccc3)ccc2O[C@@H]1CN(C)S(=O)(=O)c1ccc(Cl)cc1
inactive: [1] | [2] | [3] | [4] | [5] | [6] 47.5% | [7] | [8] | [9]

O=C(Nc1ccc(C(F)(F)F)cc1)N1C[C@@H]2N[C@H](C1)C2c1ccc(-c2ccccc2)cc1 (some centres not stated)
inactive: [1] | [2] | [3] | [4] | [5] | [6] 13.9% [at 0.26 µM, stronger effect = lower value] | [7] | [8] | [9]

CO[C@H]1CN(C)C(=O)c2cc(NC(=O)c3nc4ccccc4s3)ccc2OC[C@H](C)N(Cc2cccnc2)C[C@H]1C
inactive: [1] | [2] | [3] | [4] | [5] | [6] 15.1% [at 0.26 µM, stronger effect = lower value] | [7] | [8] | [9]

C[C@H](CO)N1C[C@H](C)[C@H](CN(C)Cc2ccc(Cl)c(Cl)c2)Oc2c(NS(=O)(=O)c3ccc(Cl)cc3)cccc2C1=O
inactive: [1] | [2] | [3] | [4] | [5] | [6] 53.6% | [7] | [8] | [9]

COc1ccc(S(=O)(=O)Nc2ccc3c(c2)C(=O)N([C@@H](C)CO)C[C@H](C)[C@H](CN(C)Cc2ccc(C(F)(F)F)cc2)OCCCC[C@@H](C)O3)cc1
inactive: [1] | [2] | [3] | [4] | [5] | [6] 26.1% | [7] | [8] | [9]

C[C@@H]1CN([C@@H](C)CO)C(=O)c2cc(NS(=O)(=O)c3ccc(F)cc3)ccc2O[C@@H](C)CCCCO[C@H]1CN(C)Cc1ccc(C(F)(F)F)cc1
inactive: [1] | [2] | [3] | [4] | [5] | [6] -20.3% [at 0.26 µM, stronger effect = lower value] | [7] | [8] | [9]

C[C@H]1CN([C@@H](C)CO)C(=O)Cc2cc(NC(=O)Nc3ccc(C(F)(F)F)cc3)ccc2O[C@H]1CN(C)C(=O)NC1CCCCC1
inactive: [1] | [2] | [3] | [4] | [5] | [6] 30.7% [at 1.1 µM, stronger effect = lower value] | [7] | [8] | [9]

C[C@H](CO)N1C[C@H](C)[C@H](CN(C)Cc2ccc3c(c2)OCO3)OCCCC[C@H](C)Oc2ccc(NS(=O)(=O)c3ccc(Cl)cc3)cc2C1=O
inactive: [1] | [2] | [3] | [4] | [5] | [6] 2.84% | [7] | [8] | [9]

C[C@H](O)C#Cc1cnc2c(c1)C(=O)N([C@H](C)CO)C[C@H](C)[C@H](CN(C)Cc1ccc(-c3ccccc3)cc1)O2
inactive: [1] | [2] | [3] | [4] | [5] | [6] 9.01% [at 0.26 µM, stronger effect = lower value] | [7] | [8] | [9]

C[C@@H]1CCCCO[C@@H](CN(C)CC2CCCCC2)[C@@H](C)CN([C@@H](C)CO)C(=O)c2cc(NC(=O)Nc3ccc(C(F)(F)F)cc3)ccc2O1
inactive: [1] | [2] | [3] | [4] | [5] | [6] 17.1% [at 0.5 µM, stronger effect = lower value] | [7] | [8] | [9]

Cc1cccc(S(=O)(=O)N2CC[C@@H]3[C@H](CO)Nc4ccc(C5=CCCCC5)cc4[C@@H]32)c1
inactive: [1] | [2] | [3] | [4] | [5] | [6] 25.1% [at 1.1 µM, stronger effect = lower value] | [7] | [8] | [9]

Cc1ccc(S(=O)(=O)N(C)C[C@H]2Oc3ccc(NC(=O)Cc4ccccc4)cc3C(=O)N([C@H](C)CO)C[C@@H]2C)cc1
inactive: [1] | [2] | [3] | [4] | [5] | [6] 7.17% [at 8 µM, stronger effect = lower value] | [7] | [8] | [9]

COc1cccc(-c2ccc3c(c2)[C@@H]2[C@@H](CCN2C(=O)NC2CCCCC2)[C@H](CO)N3C)c1
inactive: [1] | [2] | [3] | [4] | [5] | [6] -16.7% [at 2.1 µM, stronger effect = lower value] | [7] | [8] | [9]

CC(C)CC#Cc1ccc2c(c1)O[C@@H](CN(C)Cc1ccncc1)[C@H](C)CN([C@@H](C)CO)S2(=O)=O
inactive: [1] | [2] | [3] | [4] | [5] | [6] 11.2% [at 4.2 µM, stronger effect = lower value] | [7] | [8] | [9]

C[C@@H]1CCCCO[C@@H](CN(C)Cc2ccc(C(F)(F)F)cc2)[C@H](C)CN([C@H](C)CO)C(=O)c2cc(NS(=O)(=O)c3ccc(Cl)cc3)ccc2O1
inactive: [1] | [2] | [3] | [4] | [5] | [6] -15.2% [at 1.1 µM, stronger effect = lower value] | [7] | [8] | [9]

C[C@@H]1CN([C@H](C)CO)C(=O)c2cc(NC(=O)c3ccncc3)ccc2O[C@@H](C)CCCCO[C@H]1CN(C)Cc1ccc(C(F)(F)F)cc1
inactive: [1] | [2] | [3] | [4] | [5] | [6] 14.3% [at 0.5 µM, stronger effect = lower value] | [7] | [8] | [9]

COc1ccc(S(=O)(=O)N2CCCCN3[C@H](C2)[C@@H](c2ccc(C#CC(C)C)cc2)[C@@H]3CO)cc1
inactive: [1] | [2] | [3] | [4] | [5] | [6] 10.6% [at 8 µM, stronger effect = lower value] | [7] | [8] | [9]

CN1c2ccc(C#Cc3cccnc3)cc2[C@@H]2[C@@H](CCN2C(=O)Cc2cccnc2)[C@@H]1CO
inactive: [1] | [2] | [3] | [4] | [5] | [6] 17.5% [at 16 µM, stronger effect = lower value] | [7] | [8] | [9]

C[C@@H]1CCCCO[C@@H](CN(C)C(=O)C2CCCCC2)[C@H](C)CN([C@H](C)CO)C(=O)c2cc(NS(=O)(=O)c3ccc(Cl)cc3)ccc2O1
inactive: [1] | [2] | [3] | [4] | [5] | [6] -13.3% [at 0.5 µM, stronger effect = lower value] | [7] | [8] | [9]

C[C@@H]1CN([C@@H](C)CO)C(=O)Cc2cc(NC(=O)Nc3ccc(F)cc3)ccc2O[C@H]1CN(C)Cc1ccc(Cl)c(Cl)c1
inactive: [1] | [2] | [3] | [4] | [5] | [6] 11.5% [at 4.2 µM, stronger effect = lower value] | [7] | [8] | [9]

C[C@H]1CCCCO[C@@H](CN(C)C)[C@@H](C)CN([C@@H](C)CO)C(=O)c2cc(NC(=O)Nc3ccc(C(F)(F)F)cc3)ccc2O1
inactive: [1] | [2] | [3] | [4] | [5] | [6] -16.2% [at 8 µM, stronger effect = lower value] | [7] | [8] | [9]

C[C@@H]1CN([C@@H](C)CO)S(=O)(=O)c2ccc(C#Cc3ccc(F)cc3)cc2O[C@H]1CN(C)C(=O)NC1CCCCC1
inactive: [1] | [2] | [3] | [4] | [5] | [6] -9.84% | [7] | [8] | [9]

C[C@H]1CN([C@@H](C)CO)C(=O)c2c(c3ccccc3n2C)-c2ccccc2CO[C@@H]1CN(C)Cc1ccc(-c2ccccc2)cc1
inactive: [1] | [2] | [3] | [4] | [5] | [6] 59% [at 30 µM, stronger effect = lower value] | [7] | [8] | [9]

C[C@@H]1CCCCO[C@H](CN(C)C(=O)Nc2ccc(F)cc2)[C@@H](C)CN([C@@H](C)CO)C(=O)c2cc(NC(=O)Nc3ccc(C(F)(F)F)cc3)ccc2O1
inactive: [1] | [2] | [3] | [4] | [5] | [6] 19.8% [at 0.26 µM, stronger effect = lower value] | [7] | [8] | [9]

C[C@H](CO)N1C[C@H](C)[C@H](CN(C)C(=O)NC2CCCCC2)Oc2cc(C#Cc3cccc(F)c3)ccc2S1(=O)=O
inactive: [1] | [2] | [3] | [4] | [5] | [6] 16.5% [at 0.5 µM, stronger effect = lower value] | [7] | [8] | [9]

COc1ccc(NC(=O)Nc2ccc3c(c2)CC(=O)N([C@@H](C)CO)C[C@@H](C)[C@@H](CN(C)Cc2ccc(Oc4ccccc4)cc2)O3)cc1
inactive: [1] | [2] | [3] | [4] | [5] | [6] 14.4% [at 18 µM, stronger effect = lower value] | [7] | [8] | [9]
